# Laboratory results published in PubChem BioAssay (Tox21).
# “And” between values parts separate entries of the source, which are not always exact repeats. Equal values may be shown once. Records with an inconclusive call do not appear. Where a call stands in place of a potency, no number is given. Some compounds were tested as several samples or in several runs, with calls that do not always agree. The source made the active and inactive calls. Calls follow the shape of the full dose curve.
# Target: 5-hydroxytryptamine receptor 2A (Homo sapiens) (UniProt P28223)
# Test: 5-hydroxytryptamine receptor 2A (HTR2A) small molecule antagonists, cell-based qHTS assay (AID 1963586); also: nearly all actives have a fitted effect of over 45% in size
# Details: HTR2A-CHO cells, DOI-induced calcium flux, fluorescence; series mostly up to 61.5 µM
# Description: National Center for Advancing Translational Sciences [NCATS]
# Division of Preclinical Innovation [DPI]
# U.S. Environmental Protection Agency [EPA]
# National Institutes of Environmental Health Sciences [NIEHS]
# National Toxicology Program [NTP]
# U.S. Food and Drug Administration [FDA]
# The HTR2A receptor is a subtype of the 5-HT2 receptor that belongs to the serotonin receptor family and is a G protein-coupled receptor (GPCR). The HTR2A-CHO cell line stably expressing human 5-hydroxytryptamine receptor 2A (HTR2A) can be used for screening antagonists of interactions between 5-HT2 and its ligands. The HTR2A-CHO calcium flux assay is a homogeneous fluorescence-based assay for detecting the intracellular calcium level using FDSS kinetic plate reader system.
# Tox21 Assay Protocol Summary:
# HTR2A-CHO cells were dispensed at 2000 cells/3uL/well in 1536-well black-clear bottom plates using a Multidrop Dispenser. After the assay plates were incubated at a 37 C/5% CO2 incubator for 18 h, 3 uL of Dye Loading Buffer was transferred to the assay plate by a Flying Reagent Dispenser. The assay plates were incubated at 37 C for 1h. For antagonist mode, 23 nL of compounds dissolved in DMSO, positive controls or DMSO only was transferred to the assay plate by a pin tool. After 5 min incubation at room temperature, 1.5 uL of 4-Iodo-2,5-dimethoxy-alpha-methylbenzeneethanamine hydrochloride (DOI) at 4nM was added to each well. The fluorescence intensity in the plates was measured using FDSS 7000EX kinetic plate reader for 3 min at 1 sec intervals.
# Potency is read from the fitted curve at half-maximal effect.
# Sequence of 5-hydroxytryptamine receptor 2A (Homo sapiens) (P28223 whole entry, looked up): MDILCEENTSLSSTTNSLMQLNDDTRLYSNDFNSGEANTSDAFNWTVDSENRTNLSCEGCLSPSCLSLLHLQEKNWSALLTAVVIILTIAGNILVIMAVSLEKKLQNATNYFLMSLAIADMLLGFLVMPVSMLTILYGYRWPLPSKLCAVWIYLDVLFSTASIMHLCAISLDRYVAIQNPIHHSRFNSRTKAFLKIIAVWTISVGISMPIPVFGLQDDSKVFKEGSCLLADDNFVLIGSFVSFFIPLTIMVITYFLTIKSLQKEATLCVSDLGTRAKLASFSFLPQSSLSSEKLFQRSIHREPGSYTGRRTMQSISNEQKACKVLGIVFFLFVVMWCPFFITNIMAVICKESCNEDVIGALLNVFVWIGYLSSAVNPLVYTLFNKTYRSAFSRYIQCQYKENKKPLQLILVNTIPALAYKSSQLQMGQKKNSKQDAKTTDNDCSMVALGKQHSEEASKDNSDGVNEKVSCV
row,Structure (SMILES),Potency
1,Cc1cc(C(C)(C)C)c(O)c(C(C)(C)C)c1,inactive
2,Nc1ccc2c(O)cc(S(=O)(=O)O)cc2c1,inactive
3,CCCCCC1=CCCC1=O,inactive
4,O=c1cc[nH]c(=O)[nH]1,inactive
5,CC(C)OC(=O)COc1ccc(Cl)cc1Cl,inactive
6,Oc1c(Cl)cc(Cl)c(Cl)c1Cl,inactive
7,N#Cc1ccccc1,inactive
8,O=C(O)c1ccc2c(c1)C(=O)OC2=O,inactive
9,CC1=CCC2CC1C2(C)C (stereo not given),inactive
10,Cc1cc(CC(=O)O)n(C)c1C(=O)c1ccc(Cl)cc1,inactive
11,NC(=S)NNC(N)=S,inactive
12,O=C1O[C@H](CO)[C@@H](O)[C@H](O)[C@H]1O,inactive
13,C=C(C)C(=O)O,inactive
14,CCNC(=S)NCC,inactive
15,COC(=O)/C=C\C(=O)OC,inactive
16,O=S(=O)(O)NC1CCCCC1,inactive
17,O=C(O)Cn1c(=O)n(Cc2ccc(Br)cc2F)c(=O)c2ccc(Cl)cc21,inactive
18,CNC[C@H](O)[C@@H](O)[C@H](O)[C@H](O)CO,inactive
19,Oc1ccc(O)cc1,inactive
20,CC(=O)CC(C)(C)O,inactive

row,Structure (SMILES),Potency
1,CN1C(=O)CC[C@H]1c1cccnc1,inactive
2,c1ccc2c(c1)ccc1ccccc12,inactive
3,CC1=CC(=O)CC(C)(C)C1,inactive
4,Brc1ccc(Br)c(Br)c1,inactive
5,Clc1ccc(Sc2cc(Cl)c(Cl)cc2Cl)cc1,inactive
6,COC(=O)C(C)Oc1ccc(Oc2ncc(C(F)(F)F)cc2Cl)cc1 (stereo not given),inactive
7,O=c1cc[nH]c(=S)[nH]1,inactive
8,O=C1CCCCCCCCCCCN1,inactive
9,Cn1c([N+](=O)[O-])cnc1COC(N)=O,inactive
10,Cc1occc(=O)c1O,inactive
11,CC(=O)CC/C=C(\C)CCC=C(C)C,inactive
12,C=CC(=O)NC(C)(C)CS(=O)(=O)O,inactive
13,O=C(O)/C=C\C(=O)O,27.5 µM (active) and 3.75 µM (active) and inactive
14,COc1cc(NC(=O)CC(C)=O)c(OC)cc1Cl,inactive
15,CC1(C)CC(N=C=O)CC(C)(CN=C=O)C1 (stereo not given),inactive
16,C/C=C/c1ccc(OCC)c(O)c1,inactive
17,COc1ccccc1O,inactive
18,O=C1CCCCCCCCCCC1,inactive
19,C[Si](C)(C)N[Si](C)(C)C,inactive
20,CN(C)CCOC(=O)COc1ccc(Cl)cc1,inactive
